# Measured values taken from PubChem BioAssay (NCI).
# Values joined by “and” are separate entries in the source; they are usually repeats but may differ in a detail not shown here. Identical values can stand only once. Compounds without any hit were thinned out: in the full panel of roughly 83,000, 20% have a hit.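 Method: cells in 96-well plates; compound added at one concentration; 48 h incubation; percent growth measured; values under 10 scored active.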 More than one record can exist for a structure, and the calls need not agree. Active and inactive are the calls of the source.
# Tests used:
# Assay in all cases: NCI-60 one-dose screen, 48 h (100 = growth as untreated, 0 = no growth, -100 = all killed)
# T-47D breast = system: T-47D breast
# BT-549 breast = system: BT-549 breast
# MDA-MB-435 melanoma = system: MDA-MB-435 melanoma
# SW-620 colon = system: SW-620 colon
# MCF7 breast = system: MCF7 breast
# HCT-116 colon = system: HCT-116 colon
# HCC-2998 colon = system: HCC-2998 colon
# KM12 colon = system: KM12 colon
compound,measurement,setting,value
NC(=O)c1ccccc1OCC(O)CO (stereo unspecified),growth,T-47D breast; 10 µM unless noted,130% (inactive)
same,growth,BT-549 breast; 10 µM unless noted,109% (inactive)
same,growth,MDA-MB-435 melanoma; 10 µM unless noted,90% (inactive)
same,growth,SW-620 colon; 10 µM unless noted,101% (inactive)
same,growth,MCF7 breast; 10 µM unless noted,94.1% (inactive)
same,growth,HCT-116 colon; 10 µM unless noted,112% (inactive)
same,growth,HCC-2998 colon; 10 µM unless noted,114% (inactive)
same,growth,KM12 colon; 10 µM unless noted,115% (inactive)
Oc1c(Cl)cc(Cl)cc1Sc1cc(Cl)cc(Cl)c1O,growth,T-47D breast; 10 µM unless noted,77.4% (inactive) and 52.2% (inactive) and 80.7% (inactive)
same,growth,BT-549 breast; 10 µM unless noted,32.1% (inactive) and 77% (inactive)
same,growth,MDA-MB-435 melanoma; 10 µM unless noted,51% (inactive) and 26.6% (inactive) and 92.5% (inactive)
same,growth,SW-620 colon; 10 µM unless noted,15.7% (inactive) and 26.6% (inactive) and 83% (inactive)
same,growth,MCF7 breast; 10 µM unless noted,73.1% (inactive) and 5.37% (active) and 69.8% (inactive)
same,growth,HCT-116 colon; 10 µM unless noted,18.7% (inactive) and 11.8% (inactive) and 76.7% (inactive)
same,growth,HCC-2998 colon; 10 µM unless noted,50% (inactive) and 23.1% (inactive) and 86% (inactive)
same,growth,KM12 colon; 10 µM unless noted,46.7% (inactive) and 21% (inactive) and 80.2% (inactive)
CC#C[C@]1(O)CC[C@H]2[C@@H]3CCC4=CC(=O)CCC4=C3[C@@H](c3ccc4c(c3)OCO4)C[C@@]21C,growth,T-47D breast; 10 µM,45% (inactive)
same,growth,T-47D breast; 100 µM,-16.5% (active)
same,growth,BT-549 breast; 10 µM,77.8% (inactive)
same,growth,BT-549 breast; 100 µM,-33.1% (active)
same,growth,MDA-MB-435 melanoma; 10 µM,94.7% (inactive)
same,growth,MDA-MB-435 melanoma; 100 µM,-35.6% (active)
same,growth,MCF7 breast; 10 µM,82.2% (inactive)
same,growth,MCF7 breast; 100 µM,-4.09% (active)
same,growth,HCT-116 colon; 10 µM,78.4% (inactive)
same,growth,HCT-116 colon; 100 µM,-78.5% (active)
same,growth,HCC-2998 colon; 10 µM,94.4% (inactive)
same,growth,HCC-2998 colon; 100 µM,-22.7% (active)
same,growth,KM12 colon; 10 µM,86.3% (inactive)
same,growth,KM12 colon; 100 µM,-42.3% (active)
OC1CCC(Oc2cccc3cnc(Nc4ccc5nc[nH]c5c4)nc23)CC1 (stereo unspecified),growth,T-47D breast; 10 µM unless noted,-7.14% (active) and 43.9% (inactive)
same,growth,BT-549 breast; 10 µM unless noted,-19.5% (active) and 18.4% (inactive)
same,growth,MDA-MB-435 melanoma; 10 µM unless noted,12.3% (inactive) and 58.4% (inactive)
same,growth,SW-620 colon; 10 µM unless noted,5.88% (active) and 32.4% (inactive)
same,growth,MCF7 breast; 10 µM unless noted,5.53% (active) and 17.9% (inactive)
same,growth,HCT-116 colon; 10 µM unless noted,-6.99% (active) and 2.03% (active)
same,growth,HCC-2998 colon; 10 µM unless noted,8.35% (active) and 61.4% (inactive)
same,growth,KM12 colon; 10 µM unless noted,1.29% (active) and 15.7% (inactive)
N=C1N=C(N)CS1,growth,T-47D breast; 10 µM unless noted,108% (inactive)
same,growth,BT-549 breast; 10 µM unless noted,120% (inactive)
same,growth,MDA-MB-435 melanoma; 10 µM unless noted,106% (inactive)
same,growth,SW-620 colon; 10 µM unless noted,102% (inactive)
same,growth,MCF7 breast; 10 µM unless noted,96.8% (inactive)
same,growth,HCT-116 colon; 10 µM unless noted,107% (inactive)
same,growth,HCC-2998 colon; 10 µM unless noted,110% (inactive)
same,growth,KM12 colon; 10 µM unless noted,107% (inactive)
CCN(CC)CCOc1ccc2c(c1)C(=O)c1cc(OCCN(CC)CC)ccc1-2,growth,T-47D breast; 10 µM unless noted,111% (inactive) and 131% (inactive)
same,growth,BT-549 breast; 10 µM unless noted,96% (inactive) and 76.3% (inactive)
same,growth,MDA-MB-435 melanoma; 10 µM unless noted,73.4% (inactive) and 67% (inactive)
same,growth,SW-620 colon; 10 µM unless noted,34.5% (inactive) and 26.1% (inactive)
same,growth,MCF7 breast; 10 µM unless noted,30.1% (inactive) and 7.03% (active)
same,growth,HCT-116 colon; 10 µM unless noted,44.2% (inactive) and 13.2% (inactive)
same,growth,HCC-2998 colon; 10 µM unless noted,77.9% (inactive) and 56.5% (inactive)
same,growth,KM12 colon; 10 µM unless noted,54.8% (inactive) and 40.4% (inactive)
CCc1ccccc1-n1c(N)c(C#N)c(-c2ccc(OC)c(OC)c2)c(C#N)c1=O,growth,T-47D breast; 10 µM,102% (inactive)
same,growth,T-47D breast; 100 µM,3.67% (active)
same,growth,BT-549 breast; 10 µM,109% (inactive)
same,growth,BT-549 breast; 100 µM,-17.8% (active)
same,growth,MDA-MB-435 melanoma; 10 µM,113% (inactive)
same,growth,MDA-MB-435 melanoma; 100 µM,82.5% (inactive)
same,growth,SW-620 colon; 10 µM,116% (inactive)
same,growth,SW-620 colon; 100 µM,86.4% (inactive)
same,growth,MCF7 breast; 10 µM,115% (inactive)
same,growth,MCF7 breast; 100 µM,10.4% (inactive)
same,growth,HCT-116 colon; 10 µM,110% (inactive)
same,growth,HCT-116 colon; 100 µM,27.8% (inactive)
same,growth,HCC-2998 colon; 10 µM,122% (inactive)
same,growth,HCC-2998 colon; 100 µM,79.6% (inactive)
same,growth,KM12 colon; 10 µM,99.3% (inactive)
same,growth,KM12 colon; 100 µM,45.6% (inactive)
O=[N+]([O-])c1ccc(N/N=C\c2cc(Br)ccc2O)nc1,growth,T-47D breast; 10 µM unless noted,16% (inactive) and 33% (inactive)
same,growth,BT-549 breast; 10 µM unless noted,25.6% (inactive)
same,growth,MDA-MB-435 melanoma; 10 µM unless noted,29.3% (inactive) and 25.2% (inactive)
same,growth,SW-620 colon; 10 µM unless noted,27.3% (inactive) and 34.3% (inactive)
same,growth,MCF7 breast; 10 µM unless noted,13.4% (inactive) and 13.6% (inactive)
same,growth,HCT-116 colon; 10 µM unless noted,10.1% (inactive) and 15.2% (inactive)
same,growth,HCC-2998 colon; 10 µM unless noted,23.2% (inactive) and 23% (inactive)
same,growth,KM12 colon; 10 µM unless noted,32.5% (inactive) and 24% (inactive)
O=C(CN1CCN(c2cc3c(cc2F)c(=O)c(C(=O)O)cn3C2CC2)CC1)Nc1ccc(Cl)cc1,growth,T-47D breast; 10 µM unless noted,59.1% (inactive) and 92.4% (inactive)
same,growth,BT-549 breast; 10 µM unless noted,55.8% (inactive)
same,growth,MDA-MB-435 melanoma; 10 µM unless noted,88.4% (inactive) and 92.1% (inactive)
same,growth,SW-620 colon; 10 µM unless noted,101% (inactive) and 110% (inactive)
same,growth,MCF7 breast; 10 µM unless noted,94.3% (inactive) and 96.4% (inactive)
same,growth,HCT-116 colon; 10 µM unless noted,73.1% (inactive) and 99.7% (inactive)
same,growth,HCC-2998 colon; 10 µM unless noted,85.8% (inactive) and 103% (inactive)
same,growth,KM12 colon; 10 µM unless noted,82.9% (inactive) and 93.9% (inactive)
